Compound activity (PubChem)
IL2 activator: activates IL-2 in a cell-based reporter assay; 360,000 tested, 0.065% active; IL-2 activation reporter assay, cell-based qHTS; stimulated with anti-CD3/CD4/CD28 beads; in transgenic mouse T cells; activation, % (series mostly up to about 46 µM); in the data active = activation above about 50%; inconclusive = mostly about 30% to 49%; note: 0% is about no effect
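Screening format: compound pinned onto unstimulated transgenic mouse T cells, 60 min incubation, then anti-CD3/anti-CD4/anti-CD28 bead stimulation for 18 hours at 37 degrees C, followed by EGFP and DsRed detection.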
Nrf2 ARE act: Nrf2 pathway activation; 410,000 tested, 0.31% active; Potency, µM (top dose mostly 46.1 µM), without a hit: at the highest dose activation, most hits filed as activators; AID 624171; AREc32 ARE-luciferase reporter (MCF7-derived line), luminescence, 24 h; note: potency is the fitted concentration of half-maximal effect; % of control where 0% means no effect; nearly all actives have a fitted effect of over 65% in size
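Nrf2 activation is followed as ARE-luciferase induction in the AREc32 line after one day of compound treatment; luminescence is read with Steady-Glo.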
BRCA1 expr act: BRCA1 expression activation | MCF7-BRCA1-FFLuc reporter, luminescence, 48 h; response scale: scaled: vehicle 0%, 10 µM genistein 100% | Potency, µM (series often up to 46.1 µM), inactives show at the top dose activation, most hits filed as activators | 380,000 tested, 1.1% active; note: potency is the fitted concentration of half-maximal effect; nearly all actives have a fitted effect of over 80% in size
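Using MCF7 cells harboring a BRCA1 firefly luciferase reporter, plated 2 h before compound pinning, the screen measured luminescence after 48 h incubation. Responses were normalized to DMSO and 10 microM genistein, then fitted for concentration-effect.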
ELG1 DNA repair: ELG1-dependent DNA repair inhibition; Potency, µM (top dose mostly 46.1 µM), without a hit: at the highest dose activity change, negative = inhibition, most hits filed as inhibitors; AID 504467; HEK293T ELG1-luciferase reporter, luminescence, 16 h; DNA damage induced by 5-fluorouridine; 330,000 tested, 2.3% active; note: potency is the fitted concentration of half-maximal effect; % is set by controls: 0 for no effect and ±100 for the full control effect; nearly all actives have a fitted effect of over 55% in size
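Step one: seed 2,000 cells per well. Step two: pin-transfer compound or DMSO alongside 5-fluorouridine. Step three: incubate 16 hr, 37 °C, 5% CO2. Step four: add ONE-Glo, wait 30 min, read luminescence.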
* = called active by the depositor; ? = inconclusive; / = no result given; [ ] = another dose, or the depositor's remark. Shown are actives, neighbours in structure and some others; about 3.1% of the full set was active somewhere. Unless noted, calls come from the whole dose curve; as a rule, active = well fitted curve in the direction sought with a large enough effect; inconclusive = small, poorly fitted or top-dose-only effect, or another doubt; inactive = no such curve, though single readings can be large; an effect the other way counts as inactive or inconclusive.

SMILES	IL2 activator	Nrf2 ARE act	BRCA1 expr act	ELG1 DNA repair
COc1ccc(NC(=O)c2cc(C3CCCCN3C(=O)CCCc3ccccc3)on2)c(C)c1 (stereo unspecified)	-1.0	5.3%	-16.5%	/
Cc1ccc(S(=O)(=O)CCC(=O)Nc2sccc2C(N)=O)cc1	-0.4	7.9%	-23.6%	-4.7%
CC1(C)Cc2cccc(OCC(=O)Nc3ccccc3F)c2O1	-0.4	-0.5%	0.2%	?
COc1ccc(-c2noc(-c3ccccc3C(=O)NCc3ccco3)n2)cc1OC	-0.6	13.9%	-9.3%	8.2µM*
O=C(Nc1ccccc1C(=O)O)c1ccc(NC(=O)C2CC2)cc1	-4.1	-1.0%	13.7%	25.1%
C(=C\c1ccnc2ccccc12)/c1ccc2c(c1)OCO2	/	/	23.6%	/
O=C(CSC1=NCCS1)Nc1nc2ccccc2s1	-2.8	?	8.91µM*	?
CC(C)C(=O)N1CCN(c2ccc(NC(=O)c3cccs3)cc2Cl)CC1	1.3	6.0%	31.4%	11.6µM*
CCn1c(=O)c2cc(C(=O)NCc3ccc(F)cc3Cl)sc2c2ccccc21	/	-0.4%	4.9%	/
CC(=O)N1CCN(Cc2nc3cc(NC(=O)c4ccc(Cl)cc4)ccc3n2C)CC1	0.7	2.4%	-34.7%	20.6µM*
CCc1nc2ccccc2c(C(=O)OCC(=O)Nc2cccc(S(=O)(=O)N3CCOCC3)c2)c1C	-3.5	-2.5%	-101.3%	?
Cc1nc2c(-c3ccc(Cl)cc3)c(C)[nH]n2c(=O)c1Cc1ccccc1	-0.5	3.2%	-93.2%	4.11µM*
COc1cccc(C(=O)N2CCc3cc(OC)c(OC)cc3C2COc2ccc3c(C)cc(=O)oc3c2)c1 (stereo unspecified)	/	-1.3%	/	/
Cc1c(-c2ccc(Br)cc2)nc2ccccn12	1.1	3.98µM*	18.9%	?
O=C(CC(c1ccccc1)c1ccccc1)Nc1ccc(Cl)cn1	-0.3	-0.4%	-68.5%	11.6µM*
Cc1ccc(/C(O)=C/c2nc3ccccc3oc2=O)cc1	-0.4	12.6µM*	-20.4%	2.0%
O=C(CSc1ncc(-c2ccccc2)[nH]1)Nc1cccc(Br)c1	/	3.0%	/	/
O=C(c1ccc(S(=O)(=O)NCC2CCCO2)cc1)N1CCN(c2cccc(Cl)c2)CC1 (stereo unspecified)	-3.0	0.4%	-9.7%	9.2µM*
COc1ccc(CN(C(=O)Cc2c[nH]c3ccccc23)C(C(=O)NC2CCCCC2)c2ccc(C)o2)cc1 (stereo unspecified)	-2.3	0.3%	-3.7%[1.84 µM]	20.6µM*
CC1CCN(CC2C(=O)O[C@@H]3C[C@@]4(C)CCC[C@H](C)C4=C[C@H]23)CC(C)(C)C1 (stereo partly specified)	0.1	8.91µM*	-17.8%	0.0%
Brc1ccccc1-n1nnc(-c2nccs2)n1	-2.5	3.3%	4.47µM*	?
O=C(CNc1cc(S(=O)(=O)N2CCOCC2)ccc1N1CCCC1)Nc1ccc(Cl)cc1	1.6	-0.9%	0.0%	/
O=C(N/N=C/c1sc(N2CCOCC2)nc1-c1ccccc1)c1ccccc1Cl	1.0	-0.1%	-26.2%	0.0%
Cc1ccc(C)c(NC(=O)CSc2nc(=O)n(Cc3ccccn3)c3c2CCC3)c1	/	-0.2%	1.2%	/
CCOc1ccc(NC(=O)c2ccco2)cc1	0.9	0.1%	-38.9%	?
SMILES	IL2 activator	Nrf2 ARE act	BRCA1 expr act	ELG1 DNA repair
COC(=O)c1c(/N=C/N(C)C)sc2c1CCN(c1ncc(C(F)(F)F)cc1Cl)C2	1.1	6.6%	-45.2%	18.4µM*
COc1ccc(-n2c(SCC(=O)Nc3sc4c(c3C#N)CCCC4)nnc2-c2ccccc2OC)cc1	0.9	0.1%	-46.7%	25.9µM*
O=C(O)c1ccc(-c2ccccn2)s1	0.7	2.4%	10µM*	?
COc1cc(Cl)ccc1OCc1cc(C(=O)N(C)Cc2nnc(C)o2)no1	-0.9	2.5%	69.2%	?
CCn1cc(C(=O)NCc2ccc(C)cc2)c(=O)c2cc(S(=O)(=O)N3CCCCCC3)ccc21	/	0.8%	/	/
Cc1ccc(S(=O)(=O)N2CCN(c3nc(-c4cccnc4)nc4ccccc34)CC2)cc1	/	/	-19.8%	/
CCOC(=O)N1CCN(C(=O)CSCC(=O)Nc2nc(-c3ccc(OC)cc3)cs2)CC1	-3.0	5.7%	88.7%	0.0%
CNc1ccc(Br)cc(C(=O)/C=C/c2cccc(Cl)c2Cl)c1=O	14.7	7.94µM*	-86.5%	0.0%
CC1CCN(C(=O)c2ccc(NC3=C(Cl)C(=O)N(Cc4ccccc4)C3=O)cc2)CC1	-0.8	5.7%	-67.2%	10.3µM*
NC(=O)c1sc(-c2ccsc2)cc1NS(=O)(=O)c1ccc(C(F)(F)F)cc1	-3.4	4.0%	-63.0%	18.3µM*
COc1ccc(C(=O)NCCn2cc(SCc3ccc(C(F)(F)F)cc3)c3ccccc32)cc1OC	/	0.2%	-65.1%	/
